Values joined by “and” are separate entries in the source; they are usually repeats but may differ in a detail not shown here. Equal values may be shown once. The campaign covered roughly 140,000 compounds. About 1,400 (1%) were called active. Rule as the data show it: active = inhibition above about 17%; inactive = the rest. This excerpt belongs to a sample that is enriched for actives. Some structures have more than one record in an assay (separate samples or runs), and their calls can disagree.
Each molecule was assayed against Neuropeptide Y receptor type 2 (Homo sapiens) (UniProt P49146) (assay: NPY-Y2 receptor antagonists, primary screen, cell-based (AID 793;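 also: 0% = vehicle with agonist challenge and 100% = reference antagonist with challenge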)). Conditions: NPY-Y2 expressing cells, antagonist mode; at 2.7 µM; stronger effect = higher value.
Sequence of Neuropeptide Y receptor type 2 (Homo sapiens) (P49146 whole entry, looked up): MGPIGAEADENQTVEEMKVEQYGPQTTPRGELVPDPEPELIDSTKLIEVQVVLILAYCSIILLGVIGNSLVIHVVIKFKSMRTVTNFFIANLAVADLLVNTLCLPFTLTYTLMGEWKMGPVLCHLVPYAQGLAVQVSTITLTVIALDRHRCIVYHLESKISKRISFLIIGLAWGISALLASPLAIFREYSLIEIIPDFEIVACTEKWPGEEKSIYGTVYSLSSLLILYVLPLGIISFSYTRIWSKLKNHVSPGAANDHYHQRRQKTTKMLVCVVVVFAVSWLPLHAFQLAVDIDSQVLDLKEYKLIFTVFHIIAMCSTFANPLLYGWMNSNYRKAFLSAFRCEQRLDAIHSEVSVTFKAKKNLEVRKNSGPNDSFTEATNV
`N/C(=N\OC(=O)CCc1ccccc1)c1ccc(Cl)cc1` was tested, and the inhibition was 4.22% (inactive). In the case of `COc1ccc(/C=C/C(=O)c2cc(Br)ccc(=O)c2O)cc1`, the inhibition is reported as 5.15% (inactive). In the case of `C/C(=N\Nc1ncc(Cl)cc1Cl)c1ccc(S(=O)(=O)NCc2ccco2)cc1`, the inhibition is reported as 2.79% (inactive). With `CN(CC(=O)Nc1ccc(S(=O)(=O)N2CCCC2)cc1)Cc1ccc(Cl)c(Cl)c1` the inhibition was 1.24% (inactive). In the case of `Cc1ccc(C(=O)CS(C)(=O)=O)cc1`, the inhibition is reported as 4.03% (inactive). In the case of `O=[N+]([O-])c1ccc(N2CCN(c3ccc(O)cc3)CC2)c(Cl)c1`, the inhibition is reported as -2.81% (inactive). For `CSCc1ccc(C(=O)Nc2cc(C)cc(C)c2)cc1`, the inhibition was 3.07% (inactive). In the case of `CN1CCN(C(=O)Cn2c(C(F)(F)F)nc3ccccc32)CC1`, the inhibition is reported as -1.96% (inactive). `Cc1ccc(C(C(=O)NCc2ccco2)N(CC2CCCO2)C(=O)Cn2nnc3ccccc32)cc1` (configuration not stated) was tested, and the inhibition was 5.64% (inactive). `COc1ccc(-c2nc3ccccc3n2CCC(C)C)cc1OC` was tested, and the inhibition was 19.5% (active). For `COCCNC(=O)C(c1ccc(C)o1)N(Cc1ccccc1)C(=O)Cn1nnc2ccccc21` (configuration not stated), the inhibition was 2.71% (inactive). With `Cc1ccc(N(NC(=O)C(C)(C)O)C(=O)c2ccccc2)cc1C` the inhibition was 2.31% (inactive). In the case of `N=c1n(Cc2ccc(Cl)cc2)c2ccccc2n1CC(O)c1ccco1` (configuration not stated), the inhibition is reported as 18.4% (active). For `CCCC(=O)C1CCN(Cc2ccccc2)CC1`, the inhibition was 0.89% (inactive). In the case of `COC(=O)c1cc2occc2n1Cc1nc(-c2ccccc2C)oc1C`, the inhibition is reported as 11.1% (inactive). In the case of `COc1cc(/C=C/C(=O)O)cc(S(=O)(=O)Nc2ccccc2SC)c1OC`, the inhibition is reported as 1.33% (inactive). For `O=C(CSc1nc2ccccc2o1)N1c2ccccc2Sc2ccc(Cl)cc21`, the inhibition was 6.15% (inactive). For `CNC(=S)N/N=C/c1ccc(OCc2ccccc2)c(Br)c1`, the inhibition was 6.18% (inactive). In the case of `Cc1nnc(NC(=O)/C=C/c2ccco2)s1`, the inhibition is reported as 10.7% (inactive). For `COc1ccc(C2c3c(C)nn(-c4ccccc4)c3NC(=O)N2c2ccccc2)cc1` (configuration not stated), the inhibition was 0.06% (inactive). In the case of `COC(=O)C(NC(=O)c1ccc(OC)cc1)(Nc1ncc(S(=O)(=O)c2ccc([N+](=O)[O-])cc2)s1)C(F)(F)F` (configuration not stated), the inhibition is reported as 0.75% (inactive). `Cc1cc(-c2n[nH]c(=S)n2-c2ccc(C)c(C)c2)no1` was tested, and the inhibition was 3.33% (inactive). For `CC(=O)Nc1nonc1-c1nc2ccccc2n1Cc1ccccn1`, the inhibition was 0.29% (inactive). `CCCCOc1ccc(C(=O)NCc2ccncc2)cc1` was tested, and the inhibition was -1.04% (inactive). `Cc1cccc2cc(CN(Cc3cccs3)C(c3nnnn3C3CCCC3)C(C)C)c(=O)[nH]c12` (configuration not stated) was tested, and the inhibition was 11% (inactive). `Cc1ccc(S(=O)(=O)N2CCN(CC(=O)N/N=C/c3ccc(Br)s3)CC2)cc1` was tested, and the inhibition was -1.25% (inactive). For `COc1ccccc1Nc1ncnc2c1oc1ccccc12`, the inhibition was 19.4% (active). `Cc1nc(SCc2ccc(F)cc2)c([N+](=O)[O-])[nH]1` was tested, and the inhibition was 6.36% (inactive). In the case of `CCCC(=O)Nc1cccc(NC(=S)NC(=O)C(C)Oc2ccc(Cl)cc2Cl)c1` (configuration not stated), the inhibition is reported as 0.34% (inactive). In the case of `CCCCCNC(=O)c1cccnc1SCC(=O)Nc1ccccc1OC`, the inhibition is reported as 1.23% (inactive). For `N#CCOc1ccc(C2=NO[C@@H]3[C@@H]4C[C@@H]([C@H]5C(=O)N(c6ccc7c(c6)OCO7)C(=O)[C@@H]45)[C@H]23)cc1`, the inhibition was 3.09% (inactive). With `O=C(CCCCCNC(=O)c1ccccc1)N/N=C/c1ccccc1` the inhibition was -0.13% (inactive). With `C=CCOC(=O)C1=C(C)OC(N)=C(C#N)C1c1ccc(F)cc1` (configuration not stated) the inhibition was 7.81% (inactive). In the case of `CCC(c1nnnn1C1CCCC1)N(Cc1cccs1)Cc1cc2cccc(C)c2[nH]c1=O` (configuration not stated), the inhibition is reported as 18% (active). In the case of `CCCn1c(C(O)c2cc(OC)ccc2OC)nc2ccccc21` (configuration not stated), the inhibition is reported as 4.69% (inactive). `Cc1ccc(NC(=O)CC2S/C(=N/N=C3\CCCc4ccccc43)NC2=O)cc1` (configuration not stated) was tested, and the inhibition was -0.03% (inactive). `O=S(=O)(O)c1nc2ccccc2n1Cc1ccc(Cl)cc1` was tested, and the inhibition was 3% (inactive). In the case of `Cc1cc(C(=O)OCC(=O)Nc2nnc(C(C)C)s2)c2ccccc2n1`, the inhibition is reported as 4.1% (inactive). With `O=C(COC(=O)/C(=C/c1cccs1)c1cccs1)NCc1ccccc1Cl` the inhibition was 5.33% (inactive). With `O=C(NCc1cccnc1)c1ccc(CS(=O)(=O)c2ccc(Br)cc2)o1` the inhibition was -0.12% (inactive). `O=C(c1ccc(CSc2ccccc2)cc1)N1CCCCCC1` was tested, and the inhibition was 4.41% (inactive). With `COc1ccc(-c2nn(-c3ccccc3)cc2C(=O)Nc2nc(CC(C)=O)ns2)cc1` the inhibition was -0.9% (inactive). `Cc1ccc(C(=O)N/C(=C/c2cccnc2)C(=O)O)cc1` was tested, and the inhibition was 2.3% (inactive). For `COC(=O)c1ccc(CSc2nncn2C)cc1`, the inhibition was 3.48% (inactive). With `Cc1ccc(NC(=O)NC(=O)CSc2nnc(-c3ccc(OC(F)F)cc3)n2N)c(C)c1` the inhibition was 0.74% (inactive). `CC1CCCCN1CC(=O)NCc1ccc2c(c1)OCO2` (configuration not stated) was tested, and the inhibition was 1.99% (inactive). With `O=C(Cn1nc(CNc2ccc(Cl)cc2)[n+]2c1CCCCC2)c1ccc(Cl)cc1` the inhibition was 0.53% (inactive). `C/C(=N\NC(=O)CNC(=O)C(c1ccccc1)c1ccccc1)c1ccc(C)cc1` was tested, and the inhibition was 1.86% (inactive). `COCCCNCCOCCOc1ccc(Cl)cc1Br` was tested, and the inhibition was 3.88% (inactive). In the case of `COc1cccc(-c2ccc(C#N)c(SCC(=O)NCCc3ccc(Cl)cc3)n2)c1`, the inhibition is reported as 18.3% (active). In the case of `CCN(CC)c1ccc(C2C3CCCCC3(O)CCN2CC(=O)Nc2ccccc2)cc1` (configuration not stated), the inhibition is reported as 5.72% (inactive). For `Cc1ccc(C(CC(=O)O)Nc2nc(N3CCCCC3)nc(N3CCCCC3)n2)cc1` (configuration not stated), the inhibition was 1.53% (inactive). For `CN(C)c1ccc(/C=N/NC(=O)c2ccc(Cn3cc(Br)cn3)o2)cc1`, the inhibition was -0.65% (inactive). With `O=C(NC1CC1)c1cccc(Br)c1` the inhibition was 1.02% (inactive). With `CCCC/S(C)=N/S(=O)(=O)c1ccc(C)cc1` (configuration not stated) the inhibition was 1.98% (inactive). With `CCCc1[nH]nc2c1C(c1ccc(Br)s1)C(C#N)=C(N)O2` (configuration not stated) the inhibition was 53.5% (active). For `Nc1nonc1-c1nc2ccccc2n1CCC(=O)O`, the inhibition was 3.2% (inactive). In the case of `CN(C)CCNC(=O)/C(=C/c1cccc([N+](=O)[O-])c1)NC(=O)c1ccccc1`, the inhibition is reported as 1.28% (inactive). In the case of `O=C(N/N=C/c1ccc(Br)o1)c1cncc(Br)c1`, the inhibition is reported as 0.35% (inactive). For `Cc1ccc(CCC(=O)Nc2ncc(Cc3cc(Cl)ccc3Cl)s2)o1`, the inhibition was 24.4% (active). For `CNC(=S)NNC(=O)c1sccc1OCc1ccccc1`, the inhibition was -0.16% (inactive). With `O=C(CC(=O)N/N=C\c1cccc(Cl)c1Cl)NCc1ccccc1` the inhibition was 13.3% (inactive). For `Cc1ccc(C(=O)C[n+]2cc(-c3ccccc3)n3c2CCCCC3)cc1`, the inhibition was 13.7% (inactive) and 24.1% (active). In the case of `O=C(COC(=O)c1cc([N+](=O)[O-])ccc1NCc1ccccc1)NC1CCCCC1`, the inhibition is reported as 5.74% (inactive). For `O=C(COC(=O)Cn1cnc2ccccc21)Nc1cccc2c1C(=O)c1ccccc1C2=O`, the inhibition was 4.37% (inactive). With `COc1ccc(-c2noc(CSc3ccc(C)cc3)n2)cc1` the inhibition was 16.5% (inactive). In the case of `Cc1cnc(NC(=O)CSc2nnc(-c3ccc(Cl)cc3Cl)n2N)s1`, the inhibition is reported as 0.61% (inactive). For `O=C(CN1C(=O)NC(Cc2ccccc2)(Cc2ccccc2)C1=O)NCC1CCCCC1`, the inhibition was 80.5% (active). With `COc1ccc(/C=C/C(=O)NC(=S)NN2CCCCC2c2cccnc2)cc1` (configuration not stated) the inhibition was 44% (active). In the case of `c1ccc(-c2oc3ncnc(N4CCOCC4)c3c2-c2ccccc2)cc1`, the inhibition is reported as 4.38% (inactive). In the case of `CCOc1ccc(S(=O)(=O)NCC2CCCO2)cc1` (configuration not stated), the inhibition is reported as 2.22% (inactive). For `CCOn1c(SC(C)C)nc2ccccc2c1=O`, the inhibition was 7.2% (inactive). In the case of `COc1ccc(NS(=O)(=O)c2ccc(NC(=S)NC(=O)/C=C/c3ccc(C)cc3)cc2)nn1`, the inhibition is reported as 3.45% (inactive). For `O=C(Oc1ccccc1)Oc1ccc2c(c1)oc(=O)c1ccccc12`, the inhibition was 23.1% (active). In the case of `CC12CN(Cc3ccccc3)CC(C)(CN(Cc3ccccc3)C1)C2=NO`, the inhibition is reported as 28.4% (active). With `CCC1=NN(C(=O)Cc2ccc([N+](=O)[O-])cc2)C(O)(c2ccc(Br)cc2)C1` (configuration not stated) the inhibition was 4% (inactive). With `Cc1ccc(CC(=O)Nc2ccc(OC(F)F)c(Cl)c2)cc1C` the inhibition was 1.54% (inactive). For `Cc1cc(NC(=O)COC(=O)COc2ccc(Cl)cc2C)c([N+](=O)[O-])cc1C`, the inhibition was 5.09% (inactive). For `Cc1cccc(N2Cc3ccccc3C2=NC(=O)c2ccc(Cl)nc2)c1`, the inhibition was 1.24% (inactive). For `Cc1cc(C)n(CC(O)CN(c2ccccc2)S(=O)(=O)c2ccc3ccccc3c2)n1` (configuration not stated), the inhibition was -0.03% (inactive). For `CC(C)n1c(C(O)c2ccccc2)nc2ccccc21` (configuration not stated), the inhibition was 1.4% (inactive). `O=C(c1cncc(Br)c1)N1CCN(c2ccc([N+](=O)[O-])cc2)CC1` was tested, and the inhibition was 0.95% (inactive). For `Cc1ccccc1OCC(=O)Nc1nc(C)c(C(=O)N(C)C)s1`, the inhibition was 5.58% (inactive). `NC(=O)COc1ccc2c3c(c(=O)oc2c1)CCCCC3` was tested, and the inhibition was 0.83% (inactive). `COCCNC(=O)c1onc(CSc2cccc(C)c2)c1C(=O)O` was tested, and the inhibition was 5.73% (inactive). `COc1ccc(-c2noc(COc3ccc(Cl)c(C)c3)n2)cc1` was tested, and the inhibition was 18.2% (active). In the case of `CC(C)[C@@H]1NC(=O)c2cc([N+](=O)[O-])cc(I)c2NCCC[C@@H](C(=O)NC(CC(=O)O)C(N)=O)NC(=O)[C@H](CO)NC1=O` (some centres not stated), the inhibition is reported as 2.25% (inactive). With `CCC(C)(C)NC(=O)c1cc([N+](=O)[O-])ccc1N1CCCCC1` the inhibition was 0.52% (inactive). `Cc1cc(SCC(=O)c2ccccc2)nc(SCC(=O)c2ccccc2)n1` was tested, and the inhibition was 13.8% (inactive). In the case of `CC(Sc1nc2ccccc2c(=O)n1Cc1ccco1)C(=O)c1ccccc1` (configuration not stated), the inhibition is reported as 6.17% (inactive). For `Cc1ccc(/C=N/NC(=O)c2sccc2OCc2ccc(F)cc2)cc1`, the inhibition was 25.7% (active). In the case of `CCCCNC(=O)c1onc(CSc2cccc(OC)c2)c1C(=O)O`, the inhibition is reported as 28% (active).

Reference: PubChem BioAssay AID793 (The Scripps Research Institute Molecular Screening Center, 2007)
